# Results as given in PubChem BioAssay AID488835 (Broad Institute, 2010).
# Among all 1,400 compounds or so, about 140 (10%) were called active. These entries were drawn from the full list. Entries with a potency or affinity are not part of this list. Unmarked numbers belong to inactive results.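 Rule for the calls: active = Half-maximal inhibitory dose from the fit at or below ten times the top valid tested dose; inconclusive = Invalid fit, or flat curve showing 30 to 70% inhibition; inactive = the rest.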
# Molecular target: Lysine-specific demethylase 4C (Homo sapiens) (UniProt Q9H3R0)
# Test: GASC-1 (JMJD2C) histone demethylase inhibitors, dose response, biochemical, DELFIA europium, cherry-picked samples (AID 488835);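 note: signal is the H3K9me2 demethylation product detected by a dimethyl-specific antibody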
# Details: GST-JMJD2C(1-420), H3K9me3 demethylation; series mostly up to 6 µM; activity change, negative = inhibition: at the top concentration
# Chain of Lysine-specific demethylase 4C (Homo sapiens) (Q9H3R0 1-420 limits assumed): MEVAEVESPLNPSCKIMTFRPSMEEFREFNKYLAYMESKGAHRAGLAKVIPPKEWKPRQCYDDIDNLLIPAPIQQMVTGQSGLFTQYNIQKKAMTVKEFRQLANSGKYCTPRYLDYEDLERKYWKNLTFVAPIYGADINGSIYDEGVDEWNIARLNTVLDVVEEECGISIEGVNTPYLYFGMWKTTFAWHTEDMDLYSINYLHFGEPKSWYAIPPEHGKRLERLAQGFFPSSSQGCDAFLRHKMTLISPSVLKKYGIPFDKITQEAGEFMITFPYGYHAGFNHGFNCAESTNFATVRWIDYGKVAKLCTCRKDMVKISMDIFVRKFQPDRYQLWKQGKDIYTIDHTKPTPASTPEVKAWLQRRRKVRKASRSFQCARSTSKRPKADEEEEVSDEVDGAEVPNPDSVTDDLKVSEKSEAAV
row,SMILES,"activity change, negative = inhibition"
1,Cc1ccc(C(=O)N2CCN(c3ccc(Cl)cc3)CC2)cc1,1.79%
2,COc1cccc(NC(=O)CCN2C(=O)C3CC=CCC3C2=O)c1 (stereo not given),-8.52%
3,NC(=O)Cn1nc([N+](=O)[O-])nc1Oc1ccccc1F,-7.81%
4,S=C(NCc1ccco1)Nc1cccc(Cl)c1,-6.24%
5,O=C(NCc1ccccc1)c1ccc2c(c1)OCCO2,1.89%
6,Cc1noc(C)c1NC(=O)Nc1cccc2c1O[C@H](CN(C)C(=O)Nc1ccc3c(c1)OCO3)[C@@H](C)CN([C@H](C)CO)C2=O,12.1%
7,Cc1[nH]n(-c2ccccc2)c(=O)c1N=Nc1nccs1,-6.11%
8,CCOC(=O)N1CCc2c(sc3nc4n(c(=O)c23)N=C(C)CS4)C1,-0.154%
9,COc1ccc(CN(Cc2nc3ccccc3c(=O)[nH]2)C(=O)NC2CCCCC2)cc1,-0.777%
10,NC(=O)C1CCN(C(=O)c2ccc(Oc3cc(Cl)cc(Cl)c3)o2)CC1,-2.91%
11,COc1ccccc1-n1cnnc1SCC(=O)Nc1ncc(Cl)cc1Cl,-7.89% [at 1.6 µM]
12,COc1ccccc1NC(=O)COC(=O)/C=C/c1cccs1,6.16%
13,COc1ccccc1NC(=O)c1cccs1,-1.1% [at 1.6 µM]
14,O=C(COC(=O)c1ccc(O)cc1)Nc1ccc(Cl)cc1,0.856%
15,O=[N+]([O-])c1cc(Cl)ccc1Nc1ccccc1,2.42%
16,CC(=O)Nc1ccc(NC(=O)C2CCN(C(=O)c3cccs3)CC2)cc1,-11.3%
17,O=C(NCC1CCCO1)C(c1ccc(F)cc1)N(CCCN1CCOCC1)C(=O)c1ccc(-c2ccccc2)[nH]1 (stereo not given),10.5%
18,COCCn1c(C(C)C)nc2sc3ccccc3c(=O)c2c1=O,5.81%
19,COC(=O)CNS(=O)(=O)c1ccc(C)cc1,2.24%
20,COC(=O)[C@]1(C)N[C@H](CN(C)C(=O)Nc2ccc(C)cc2)[C@@H]2C(=O)N(Cc3ccccc3)C(=O)[C@@H]21,3.23%
